EP2 antag – human EP2 receptor antagonists, primary screen, TR-FRET cAMP, C6 glioma cells; Prostaglandin E2 receptor EP2 subtype (Homo sapiens), P43116; C6 glioma cells expressing human EP2; cells stimulated with saturating PGE2; inhibition, % at 25 µM; hit rate 0.52% among 260,000; AID 1422, 2008;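 active = percent inhibition above 40 after rounding to a whole number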;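 note: rat C6 glioma host cells with rolipram phosphodiesterase inhibitor present; the protocol text gives 20 µM as final concentration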
EP2 modulator – EP2 receptor modulators, cAMP readout, primary screen, cell-based, HTRF cAMP, PGE2 stimulation | Prostaglandin E2 receptor EP2 subtype (Homo sapiens), P43116 | EP2-expressing cells, cAMP HTRF FRET, PGE2 co-stimulation | induction, % at 25 µM | hit rate 0.83% among 260,000 | AID 940, 2007;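 active = compounds whose cAMP rise, as percent of the full-agonist control response, exceeds 60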;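 note: rat C6 glioma line stably carrying human EP2 under a CMV promoter; the protocol text gives 20 µM as final concentration; 100% = response of wells given 1 µM PGE2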
S1P4 agonist – S1P4 receptor agonists, primary screen, cell-based; hit rate 0.35% among 220,000; Sphingosine 1-phosphate receptor 4 (Homo sapiens), O95977; S1P4-expressing cell line, agonist reporter assay; activation, % at 4.98 µM; in the data active = activation above about 11%;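 note: 0% = DMSO vehicle and 100% = reference agonist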
Target sequence (O95977 whole entry, looked up): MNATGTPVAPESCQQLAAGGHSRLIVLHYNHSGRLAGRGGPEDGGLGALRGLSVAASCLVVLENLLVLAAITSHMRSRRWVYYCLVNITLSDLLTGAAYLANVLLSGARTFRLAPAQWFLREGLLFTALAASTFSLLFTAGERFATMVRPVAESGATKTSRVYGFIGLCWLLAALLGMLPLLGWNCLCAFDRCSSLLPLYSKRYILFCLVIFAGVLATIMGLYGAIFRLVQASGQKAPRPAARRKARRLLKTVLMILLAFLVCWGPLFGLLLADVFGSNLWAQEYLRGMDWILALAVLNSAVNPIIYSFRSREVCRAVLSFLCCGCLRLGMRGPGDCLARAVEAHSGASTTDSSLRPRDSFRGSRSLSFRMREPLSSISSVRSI
S1P3 antag – S1P3 receptor antagonists, primary screen, cell-based. CHO S1P3 NFAT-BLA reporter, FRET fluorescence, antagonist mode. inhibition, % at 4.98 µM. hit rate 0.27% among 170,000. AID 485, 2006;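 active = inhibition above the plate cutoff, the mean inhibition of test wells on that plate plus 3 SD, cut at about 28% in these data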;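 note: cells challenged with S1P at its EC80 of 0.8 µM; blue over green emission ratio from cleaved BLA substrate after 4 h stimulation; 0% = S1P-stimulated wells and 100% = unstimulated DMSO-only wells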
S1P4 antag – S1P4 receptor antagonists, primary screen, cell-based; S1P4-expressing cells, antagonist mode, reporter read-out; inhibition, % at 4.98 µM; hit rate 0.26% among 220,000; in the data active = inhibition above about 29%;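 note: 0% = wells stimulated with agonist and 100% = vehicle wells without agonist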
EP2 confirm – cAMP induction in EP2, EP4, beta2-AR and parental cells, confirmation, counter-screen for EP2 modulator project, cell-based, five parallel assays, C6 glioma, HEK293. calls only at 20 µM (by protocol). AID 1080, 2008. cAMP HTRF induction; plus low (about EC15) PGE2 agonist. hit rate 47% among 1,300. shares compounds with EP2 modulator;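 active = cAMP induction above 50% in the main assay while under 30% in all four parallel counter assays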;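 note: rat C6 glioma cells stably expressing human EP2 receptor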
* hit, by the source's call; i = inactive; / = not tested or not shown; + = active, no number. Hits are enriched below; roughly 1.9% of the tested compounds scored in any of these assays.

SMILES	EP2 antag	EP2 modulator	S1P4 agonist	S1P3 antag	S1P4 antag	EP2 confirm
CCOCC(=O)Nc1ccccc1C(=O)OCC	4.1	23.4	0.2	3.8	-9.1	/
COc1ccc(S(=O)(=O)N2CCN(c3c(C)cccc3C)CC2)cc1C	10.2	9.5	/	/	/	/
CC(Sc1nc(-c2ccccc2)cc(C(F)(F)F)n1)C(=O)NN1CCCCC1 (centres undefined)	5.7	-103.5	/	/	/	/
CCOC(=O)c1cc(C)sc1NC(=O)c1ccc(Cl)s1	6.7	65.0*	0.8	/	7.1	+
CCN(CC)S(=O)(=O)c1ccc(S(=O)(=O)N2CCN(C(C)=O)CC2)cc1	6.7	31.0	/	/	/	/
Cc1oc2cc(O)ccc2c(=O)c1-c1ccccc1	3.3	3.2	1.1	-1.1	-5.1	/
Cn1c(=O)c2c(nc(N3CCCCC3)n2CCSc2nc3ccccc3s2)n(C)c1=O	0.5	21.7	-1.7	-7.5	-2.4	/
O=C(Cc1c(F)cccc1Cl)Nc1ccccc1N1CCCCC1	5.2	75.4*	0.4	-11.6	-22.2	+
COc1ccc(S(=O)(=O)Nc2ccccn2)cc1OC	12.3	-0.1	1.3	-17.3	-11.5	/
O=c1[nH]c(=S)c2c(n1-c1ccccc1)CCC2	33.4	82.4*	-1.0	-18.3	0.7	i
Cc1occc1-c1nnc(SCC(=O)Nc2ccccc2N2CCCCC2)n1C	7.2	55.2	-0.6	-6.5	-20.3	i
CCOC(=O)c1c(-c2ccc(C)cc2)csc1NC(=O)CCN1CC(C)OC(C)C1 (centres undefined)	5.8	86.5*	-0.7	-13.1	-3.8	+
CCC(C)(C(=O)NC1CCCCC1)N(C(=O)C1CCC(=O)N1)c1ccccc1 (centres undefined)	7.2	66.5*	3.6	/	4.4	i
CCC1Oc2ccc(C)cc2N(Cc2cccc(C)c2)C1=O (centres undefined)	5.9	75.3*	-0.9	/	-0.8	+
CCOP(=O)(OCC)c1nc(-c2ccc(Cl)cc2)oc1NCc1ccccc1	3.9	78.0*	1.2	-0.9	7.8	i
CCc1nnc2n1N=C(c1ccc(-c3cc(Cl)ccc3Cl)o1)CS2	0.7	68.3*	1.2	/	-14.0	+
Cc1cc(C)c2nc(N3CCCN(C(=O)c4ccco4)CC3)c(C#N)cc2c1	7.1	69.9*	2.0	3.5	-4.2	+
Cc1ccc2c(c1)N(S(=O)(=O)c1ccc(F)cc1)C(C(C)(C)C)CO2 (centres undefined)	9.5	77.2*	0.9	/	-22.2	+
CCCOP(=O)(OCCC)c1nc(-c2ccccc2)oc1NCc1ccccc1	14.8	94.3*	1.2	-10.6	3.1	+
O=C(NCc1ccco1)c1ccc(-c2ccc(Cl)cc2)o1	7.9	-48.9	0.3	1.7	-14.7	/
N#CCSc1nc2c(c(C3CC=CCC3)c1C#N)CCC2 (centres undefined)	4.6	77.8*	-0.7	-16.8	-7.5	+
COc1ccc(-c2cc(C(F)(F)F)nc(N3CCOCC3)n2)cc1OC	5.5	69.7*	1.1	/	-17.9	+
COc1ccc(-n2c(SCC(=O)NC(C)(C)C)nnc2-c2ccccn2)cc1	10.3	-0.2	/	/	/	/
CCc1cc2ccccc2nc1SCC(=O)Nc1ccccc1F	9.3	58.0	/	/	/	/
O=C(Nc1ccccc1N1CCCCC1)c1ccc(F)cc1	6.3	66.3*	-1.4	/	-0.6	+
SMILES	EP2 antag	EP2 modulator	S1P4 agonist	S1P3 antag	S1P4 antag	EP2 confirm
CCCCc1nc2sc3c(SCC(=O)NCc4ccco4)ncnc3c2c2c1CCC2	10.5	68.5*	1.5	/	-3.8	i
COC(=O)c1ccc(C2C(C#N)=C(N)Oc3cc(C)n(C)c(=O)c32)cc1 (centres undefined)	10.8	4.0	1.0	-26.7	-18.6	/
C=CCN1C(=O)C(=O)/C(=C(\O)c2ccccc2)C1c1ccc(OC)cc1OC (centres undefined)	8.3	2.1	/	/	/	/
CCOC(=O)c1c(-c2cccs2)csc1NC(=O)COC(=O)c1c(C)noc1C	2.2	69.1*	2.1	4.2	2.8	+
CCC(c1nnnn1Cc1ccco1)N(Cc1cc2cc(C)cc(C)c2[nH]c1=O)CC1CCCO1 (centres undefined)	12.6	82.4*	0.1	-38.8	8.2	i
CSc1nnc(CSCc2ccc(Cl)cc2Cl)n1-c1ccccc1	5.3	61.4*	1.3	/	-23.7	+
Cc1ccc2c(c1)-c1cc(C)nn1C(c1ccc(O)c(O)c1)N2 (centres undefined)	20.4	-46.6	/	/	/	/
O=C(c1ccc2c(c1)OCO2)N(Cc1cccs1)C1(C(=O)NC2CCCCC2)CCCCC1	4.4	71.3*	-0.3	10.5	-7.6	i
O=C(O)c1ccc(-n2nc(C(F)(F)F)c3c2-c2ccoc2CC3)cc1	8.1	-14.1	2.1	-17.1	-17.4	/
CC(C)(C)C(=O)NC1CCN(C(=O)Nc2ccccc2Cl)CC1	8.1	-15.7	/	/	/	/
O=C(Nc1ccccc1Oc1ccccc1)c1cnccn1	3.8	70.8*	0.7	20.2	7.8	+
Cc1ccccc1Nc1cccc2nonc12	6.8	66.5*	-1.3	10.4	11.5	+
Cc1cc(N)c2cc(NC(=O)Nc3ccc4nc(C)cc(N)c4c3)ccc2n1	48.7*	61.5*	/	/	/	i
NC(=O)c1c(C(F)(F)F)cc(-c2ccccc2)nc1NCCO	19.8	-13.1	-0.6	4.8	-5.5	/
S=c1[nH]nc(CSc2nc3ccccc3s2)n1Cc1ccccc1	10.1	53.5	0.9	/	-5.3	i
CC1=CCc2c(cc3oc(C)cc(=O)c3c2O)OC1	3.5	52.0	/	/	/	i
O=C(c1ccc(O)cc1)c1ccc(C(=O)c2ccc(O)cc2)cc1	11.0	-44.8	2.1	6.4	11.2	/
O=C(CSc1nc2cc(Cl)ccc2s1)N1CCCc2ccccc21	4.0	67.8*	0.8	/	-17.7	+
Cc1ccc(-c2nn3c(C)nnc3s2)cc1NCc1c(F)cccc1Cl	18.9	66.1*	1.0	45.2	-15.7	i
COc1ccccc1C1(O)CCN(CC(O)c2ccc(C)c(C)c2)CC1 (centres undefined)	7.2	-77.0	/	/	/	/
Cc1ccc(S(=O)(=O)/N=C(/NC(=S)Nc2ccccc2)c2ccccc2)cc1	11.7	24.1	-0.7	/	4.6	/
CCCn1c(-c2cccs2)nc2c1c(=O)[nH]c(=O)n2Cc1ccccc1	-0.1	72.2*	-1.3	2.9	-2.1	+
CCCCNC(=O)Cn1nc([N+](=O)[O-])c([N+](=O)[O-])c1C	9.7	4.9	-1.1	-1.9	1.5	/
Cc1cc(=O)[nH]c(NC2CCN(C(=O)c3ccc4c(c3)OCO4)CC2)n1	6.2	-32.1	/	/	/	/
N#CCSc1nc2ccccc2c(=O)n1C1CCCCC1	11.8	70.7*	-0.1	10.1	-4.6	+
COC(=O)c1ccccc1NC(=O)/C=C/c1ccco1	11.0	8.4	1.6	4.0	-9.8	/
c1ccc(CSc2nnc(-c3ccccc3)c(-c3ccccc3)n2)cc1	1.2	/	/	/	/	/

High-throughput results (PubChem BioAssay)
